# Measurements as given in the supplement of paper PMC6555819.
# Tested on: PXR:RXRa (NR concentration 270 nM, RXRa partner concentration 90 nM)
# Assay: PBM binding z-score (relative to random genomic background probes); higher = stronger binding; sequences stand for … in GC…GCGATTGACAGCGTAGAATGAAGG
# Procedure, shortened: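 Random background probes are the reference for binding z-scores. These scores derive from regression-normalized fluorescence on custom Agilent 4×180K protein-binding microarrays incubated 1 h with ligand-free nuclear receptor dimers. Binding was detected with antibodies against each partner (one per run).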
row,Sequence,PBM binding z-score
1,TCAATGAGGTTAAAGATCAGGGAACGTGGCGTCG,1.83
2,TAGCTTAGGTCATTGGGCCAGTATAGTACGCATC,1.97
3,GGAACCAGGGCAAGTTGATAGCAGAGTTTGATGG,0.554
4,TTACCAAGATGAAGGTCGTTGATCCCTCTGTAGA,1.15
5,TCTTGTAGATCAAGCAGGTTAAGAACGCCTGAGT,0.399
6,TGAATGAGGTTAAAGATCAGGGCACGTGGCGTCG,2.32
7,ATCTCTAGGTAAGACTCCGTTCAGTGAAGAACGC,0.0673
8,CCAGACAGGTAAAAGGTAACTCAGTCTGGTACGC,0.265
9,TCATATAGGTAAAAGGTGAAATTCGGTGTGGTAA,1.62
10,GGAACGAGGACAAGTTGATAGCAGAGTTTGATGG,0.0933
11,TCGAGTAGGTTTGTCGGGGCATTCAGCCAACATA,0.311
12,GATACAGGGTCAGCTAGAGGCCAGAGTGTGGAAA,3.5
13,TAGCCAAGGTCATGGGCCAGTATACCACGCGAAC,4.24
14,GCTAGTTGGTGAGTAAAAGGTCACACACCGGTCG,4.81
15,CCTACTGGGCCATCAGATCATTGATATCAACGTT,-0.487
16,TAGCCTAGGTCATCCGGGCCAGTATAGTGTCGGC,2.07
17,CGTCCAAGGTCAAAGGACAGTGAAGAGATGACGG,3.74
18,TCACGGAGGACACGAAAGGTCAGAGCTCGACATC,4.03
19,AATGCAGGGTCACTAGGCCAGAGTAGGTACGAAT,3.26
20,CGAACTAGGTCATTGGCAGGACAGTGAATAGTAA,1.61
21,TCATATAGGTAATACAGGTGAAGGTCGGCATCTA,1.16
22,AGAATGAGGTTAAGATCAGTGAAACAGAATACAT,1
